Measurements taken from PubChem BioAssay AID463173 (ICCB-Longwood Screening Facility, Harvard Medical School, 2010).
Hit rate of the full screen: of about 52,000 compounds, about 1,700 (3.3%) were called active. Cut-off read from the data, not from the text of the source: active = survival mostly below about 52% (no sharp cut-off); inactive = mostly above about 56%. Only a selection was taken, and actives are over-represented in it overall.

What follows are compounds tested on Wild type (assay: S. aureus survival, RN4220 and DeltatarO strains – OD600, teichoic acid synthesis inhibitors, primary screen (AID 463173)). Settings: S. aureus RN4220 wild type/DeltatarO growth, OD600, 18 h, active compounds read low, screened at 18.75 µg/mL (by protocol).
`CCOc1ccc(-c2nnc(SCC(=O)c3ccc(Br)cc3)n2-c2ccccc2)cc1` was tested, and the survival was 92% (inactive). With `O=C(c1cn(CCOc2ccc(Cl)cc2)c2ccccc12)C1CCCCC1` the survival was 9% (active). `O=C(Cn1c(=O)nc(-c2ccccc2)c2cc(Cl)ccc21)NCCc1ccccc1` was tested, and the survival was 69% (inactive). `O=C(Nc1ccccc1NC(=O)c1cccs1)c1cccs1` was tested, and the survival was 111% (inactive). `Cc1ccc(C(=O)c2c(N)c(C(=O)Nc3ccccc3Cl)c3ccccn23)cc1` was tested, and the survival was 96% (inactive). `Cc1ccccc1CN1C(=O)c2ccccc2Sc2ccc(C(=O)N3CCCC3)cc21` was tested, and the survival was 85% (inactive). `Cc1ccccc1-c1ncnn1-c1sc2c(c1C#N)CCCCC2` was tested, and the survival was 65% (inactive). With `Cc1ccc(C(=O)CSc2nnc(-c3ccccc3)n2-c2ccccc2)cc1` the survival was 79% (inactive). For `Cc1ccc(NC(=O)c2ccccc2Br)c(C(=O)c2ccccc2)c1`, the survival was 25% (inactive). For `Cc1ccc(-c2c(CN3CCN(c4cccc(C)c4)C(C)C3)csc2C)cc1` (stereo not given), the survival was 90% (inactive). For `COc1ccc(NS(=O)(=O)c2ccc3[nH]c4c(c3c2)CCCCCC4)cc1`, the survival was -4% (active). In the case of `O=C(Nc1cccc(Cl)c1)c1cc(-c2ccc3c(c2)OCCO3)on1`, the survival is reported as 122% (inactive). In the case of `CCc1ccc(Sc2cc(C(=O)NCCCN3CCCC(C)C3)c3ccccc3n2)cc1` (stereo not given), the survival is reported as 71% (inactive). With `O=C(Oc1ccccc1Cl)c1cc(-c2ccc3c(c2)OCCO3)on1` the survival was -7% (active). In the case of `Oc1ccc(-c2nnc(SCc3ccc(Cl)cc3)o2)cc1`, the survival is reported as 112% (inactive). With `CCOC(=O)c1cnc2c(Cl)cc(Cl)cc2c1Nc1cc(C(=O)O)ccc1C` the survival was 61% (inactive). With `COc1ccc(NC(=O)c2c(NC(=O)c3ccc(Br)cc3)sc3c2CCCC3)cc1` the survival was 157% (inactive). For `CC(C)Oc1ccc(CNC(=O)c2ccc(NC(=O)N3CCSc4ncccc43)cc2)cc1`, the survival was 1% (active). With `O=C(/C=C/c1ccccc1)NC1CCSC1=O` (stereo not given) the survival was 108% (inactive). `CCn1c2ccccc2c2cc(NC(=O)COc3ccc(C)cc3C)ccc21` was tested, and the survival was 8% (active). For `CCC(=O)NCc1nc2ccccc2n1Cc1ccccc1`, the survival was 106% (inactive). With `O=C(Nc1cccs1)Nc1cc(C(F)(F)F)ccc1Cl` the survival was 26% (inactive). `CCCc1nc2ccccc2c(NC(=O)CN(CC)CC)c1CC` was tested, and the survival was 103% (inactive). With `COc1ccc(-c2c[n+](=O)c3c(n2[O-])CCC3)cc1` the survival was 103% (inactive). For `CCOc1cccc(CNc2ccc(O)cc2)c1OCc1ccccc1Cl`, the survival was 54% (inactive). `Cc1ccc(CNC(=O)Cc2c(C(=O)O)c(C)cn2C)cc1` was tested, and the survival was 85% (inactive). For `Cc1cccc(N2CCN(c3ccc4cc(S(=O)(=O)N5CCC(C)CC5)ccc4n3)CC2C)c1` (stereo not given), the survival was 129% (inactive). With `Cc1ccc(Cl)cc1N1CCN(C(=O)c2cn(CC(C)C)c(=O)c3c2c2ccccc2n3C)CC1` the survival was 87% (inactive). `CCOC(=O)c1c(Nc2ccc(F)cc2)nnc(-c2ccccc2)c1-c1ccccc1` was tested, and the survival was 1% (active). In the case of `Cc1cc(Nc2cccc(F)c2)n2nc(-c3ccco3)nc2n1`, the survival is reported as 69% (inactive). For `CCc1ccc(S(=O)(=O)Nc2cc3c(cc2C)n(C)c(=O)c(=O)n3C)cc1`, the survival was 57% (inactive). With `O=C(CC12CC3CC(CC(C3)C1)C2)N1CCCOC1` the survival was 114% (inactive). `CCOC(=O)c1cnc2cc(F)c(F)cc2c1Nc1ccccc1O` was tested, and the survival was 169% (inactive). `CCOC(=O)c1ccccc1NC(=O)C(=O)Nc1ccc2nc3n(c(=O)c2c1)CCCCC3` was tested, and the survival was 123% (inactive). `COc1cc(NC(=O)c2c(C)nn(-c3ccc(F)cc3)c2-n2cccc2)cc(OC)c1` was tested, and the survival was 70% (inactive). For `Cc1cc(C)c(NC(=O)Cn2nnc(-c3nc(-c4ccncc4)no3)c2N)c(C)c1`, the survival was 71% (inactive). With `O=C(NCc1ccc(F)cc1)C1CCCCN1S(=O)(=O)c1ccc(F)cc1` (stereo not given) the survival was 0% (active). With `CCOC(=O)C1=C(C)NC(=O)NC1c1c(O)ccc2ccccc12` (stereo not given) the survival was 111% (inactive). In the case of `CCCCN(CCCC)C(=O)c1cc2c(=O)n3cccc(C)c3nc2s1`, the survival is reported as -2% (active). With `CN(C)c1cc(Nc2ccc(Cl)cc2)c2c3c(onc13)-c1ccccc1C2=O` the survival was 96% (inactive). `CSc1nnc(COc2ccc(Cl)cc2)n1C` was tested, and the survival was 101% (inactive). For `CCOC(=O)c1cc(-c2ccccc2)n(CCCC(=O)Nc2ccc(C)cc2Cl)c1C`, the survival was 91% (inactive). `CCOc1ccc(-n2c(=O)c3c(C)c(C)sc3n(Cc3ccc(C(C)(C)C)cc3)c2=O)cc1` was tested, and the survival was 19% (active). With `CSc1ncc(C(=O)NCc2cccc(C)c2)c(-c2ccccc2)n1` the survival was 65% (inactive). `COc1cccc(CNC(=O)c2cc(C)nc3c2c(C)nn3-c2cccc(F)c2)c1` was tested, and the survival was 131% (inactive). In the case of `N#Cc1cc[n+](CC(=O)c2cccs2)cc1`, the survival is reported as 102% (inactive). For `O=C(Nc1ccccc1C(F)(F)F)C1(S(=O)(=O)c2ccc(Cl)cc2)CC1`, the survival was 94% (inactive). `Cc1ccccc1OCCn1c(CCNC(=O)C(C)(C)C)nc2ccccc21` was tested, and the survival was 75% (inactive). `COc1ccccc1N1CCN(Cc2nnc(-c3ccccc3C)o2)CC1` was tested, and the survival was 82% (inactive). For `CC(C)CC(=O)Nc1c(C(=O)N2CCN(c3ccccc3)CC2)oc2ccccc12`, the survival was 96% (inactive). For `CCCN1C(C(=O)c2ccccc2)=C(OC(=O)COc2ccc(C)cc2)c2ccccc2S1(=O)=O`, the survival was 25% (inactive). `CCc1ccc(N2CCn3c2nc2c3c(=O)n(CCCc3ccccc3)c(=O)n2C)cc1` was tested, and the survival was 88% (inactive). For `Cc1cc(OCCn2c(C3CC(=O)N(Cc4ccc(F)cc4)C3)nc3ccccc32)ccc1Cl` (stereo not given), the survival was -15% (active). In the case of `O=C(c1nc(-c2ccc(Cl)cc2)n2c1CCCCC2)N1CCN(c2ccccc2F)CC1`, the survival is reported as 68% (inactive). `CCCc1nc2sc3c(N4CCCCC4)ncnc3c2c2c1CCCC2` was tested, and the survival was 13% (active). With `COc1ccc(OC)c(CNC(=O)CN(c2ccc(C)cc2)S(=O)(=O)N(C)C)c1` the survival was 80% (inactive). In the case of `CCCn1c2ccccc2c2cnn(CC(=O)NCC3CCN(Cc4ccc(F)cc4)CC3)c(=O)c21`, the survival is reported as 74% (inactive). `Oc1ccc(NCc2ccccc2OCc2ccc(Cl)cc2)cc1` was tested, and the survival was 72% (inactive). With `CCCOc1ccc(C(=O)Nc2sc3c(c2C(=O)OCC)CCCCC3)cc1` the survival was 27% (inactive). With `CCOC(=O)c1ccccc1NC(=O)c1ccco1` the survival was 121% (inactive). `O=C(NCCc1ccccc1)C(=O)NCC(c1ccco1)S(=O)(=O)c1cccs1` (stereo not given) was tested, and the survival was 75% (inactive). For `CCC(=O)C1=C(c2cccc([N+](=O)[O-])c2)N(C(=O)CC)n2c(nnc2C2CCCCC2)S1`, the survival was 63% (inactive). With `CC1CCN(C(=O)CSc2nc3c([nH]c4ccccc43)c(=O)n2-c2ccccc2)CC1` the survival was 83% (inactive). `CCOC(=O)CSc1nnc(-c2ccc(OC)cc2)o1` was tested, and the survival was 72% (inactive). With `Cc1ccc(Nc2nc3nonc3nc2Nc2cccc(C(F)(F)F)c2)cc1Cl` the survival was 0% (active). With `O=C(NC1CC(=O)N(c2ccc(F)cc2)C1)c1ccc(S(=O)(=O)N2CCCCC2)cc1` (stereo not given) the survival was 83% (inactive). In the case of `COc1ccc(-c2nc3sc(CCNS(=O)(=O)c4c(C)cc(C)cc4C)c(C)n3n2)cc1`, the survival is reported as -3% (active). In the case of `COc1ccc(Cn2c(SC)nc3ccccc32)cc1`, the survival is reported as 108% (inactive). For `COc1ccc(C(Nc2ccccn2)c2ccc3ccc(C)nc3c2O)cc1C` (stereo not given), the survival was 62% (inactive). `CCCNC(=O)Cn1ncc2c3ccccc3n(CCC)c2c1=O` was tested, and the survival was 133% (inactive). In the case of `O=C(COCc1cc(-c2ccco2)on1)Nc1cc(Cl)ccc1O`, the survival is reported as -2% (active). With `CC(=O)N1CCCc2cc(S(=O)(=O)N(C)CC(=O)Nc3cccc(Cl)c3C)ccc21` the survival was 68% (inactive). For `Cc1ccc(C(c2sc3nc(-c4ccco4)nn3c2O)N2CCOCC2)cc1` (stereo not given), the survival was 77% (inactive). `Cc1cccc(OCCCn2c(CCNC(=O)C3CCCCC3)nc3ccccc32)c1` was tested, and the survival was 34% (inactive). `CC(C)(C)c1ccc(-c2nc(NC(=O)CSc3ncnc4sc5c(c34)CCCC5)ns2)cc1` was tested, and the survival was 73% (inactive). With `Cc1cccc(N(CC(=O)NC(C)c2ccccc2)S(=O)(=O)c2ccccc2)c1C` (stereo not given) the survival was 79% (inactive). `CCOC(=O)C(CC)Sc1ncnc2sc3c(c12)CCCC3` (stereo not given) was tested, and the survival was -3% (active). In the case of `CN(C)c1ccc(CNC(=O)c2cc3cc(S(=O)(=O)N4CCCCC4)ccc3n2C)cc1`, the survival is reported as 0% (active). For `CCN(CC)C(=O)Cn1c(=O)nc(-c2ccccc2F)c2cc(Cl)ccc21`, the survival was 73% (inactive). For `Cc1ccc(CN(Cc2ccco2)C(=O)COc2ccccc2C)cc1`, the survival was 83% (inactive). In the case of `Cc1ccc(C)c(N2CCN(c3nc4ccc(C)cc4nc3-n3nc(C)cc3C)CC2)c1`, the survival is reported as 86% (inactive). In the case of `Cc1ccc(C(C)C)c(OCC(=O)Nc2ccc(C(=O)OC3CCCCC3)cc2)c1`, the survival is reported as 6% (active). For `Cc1cc(C)cc(NC(=O)C(C)N2Cc3ccccc3C2=O)c1` (stereo not given), the survival was 63% (inactive). `C=C(C)Cn1c(SCC(=O)c2ccccc2)nc2sc3c(c2c1=O)CCCC3` was tested, and the survival was 84% (inactive). In the case of `CCOCCCn1c(SCC(=O)NCc2ccccc2)nc2c(sc3ccccc32)c1=O`, the survival is reported as -6% (active). `CN1CCN(C(=O)C(=O)Nc2c3c(nn2-c2ccc(Cl)cc2)CSC3)CC1` was tested, and the survival was 71% (inactive). For `CC(C)(C)Sc1ccc(SC#N)s1`, the survival was 23% (active). `O=S(=O)(NCCc1csc2nc(-c3ccc(Cl)cc3)nn12)c1cccs1` was tested, and the survival was 72% (inactive). With `Cc1cccc(NC(=O)Cn2c(=O)sc3ccccc32)c1` the survival was 119% (inactive). For `COC(=O)c1ccc(Cl)cc1NC(=O)N(Cc1ccc(OC)cc1)C1CCN(C(C)=O)CC1`, the survival was -6% (active). With `CCOC(=O)c1c(Oc2ccc(OC)cc2)nnc(-c2ccccc2)c1-c1ccccc1` the survival was 91% (inactive). With `CC(C)(C)NSc1nc2ccccc2s1` the survival was 68% (inactive). `O=C1CC2C(=O)NCCN2C(=NC(=O)c2ccc(Cl)cc2)N1` (stereo not given) was tested, and the survival was 100% (inactive). In the case of `CCOC(=O)c1cnc(NCc2ccc(OC)cc2OC)c2ccccc12`, the survival is reported as 117% (inactive). In the case of `O=C1OC(c2ccccc2)=N/C1=C1\OC(=O)c2ccccc21`, the survival is reported as 104% (inactive).
